Hit rate of the full screen: of about 5,000 compounds, about 3,900 (78%) were called active. The set was probably picked from earlier hits. A selection follows. Values without a mark were called inactive. No stated cut-off is given here; in the data, active means inhibition above about 22%; inactive means the rest.
Assay: fluorescence retest of MPTP screen hits in isolated mitochondria, single concentration (AID 624504);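 further: 0% = DMSO vehicle and 100% = positive control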
Conditions: membrane potential, Rhodamine 123 fluorescence, at 10 µM, hits give high values

Structure (SMILES)	inhibition
Cc1cccc(COc2ccccc2/C=N/Nc2ccc([N+](=O)[O-])cc2)c1	81.5% (active)
O=[N+]([O-])c1cc(Cl)cc(/C=N/NC(=S)Nc2cc(S(=O)(=O)N3CCOCC3)ccc2Cl)c1O	5.99%
CN1CCN(CCNC(=O)Nc2ccc([N+](=O)[O-])cc2)CC1	75.1% (active)
COc1ccc(NC(=O)Nc2ccc3nsnc3c2)cc1	84.7% (active)
Cc1onc(-c2ccccc2)c1C(=O)NNC(=S)NC(=O)c1ccc(F)cc1	2.46%
O=C(CSCc1ccc(Br)cc1)Nc1ccc(S(=O)(=O)N2CCCCCC2)cc1	80.4% (active)
CCC(C)N1C(=O)S/C(=C/c2ccc(Sc3nc4ccccc4[nH]3)o2)C1=O (configuration not stated)	91.4% (active)
CC(C)N1C(=S)SC(C)(C)C1n1oc(=O)n(-c2ccc(Cl)c(Cl)c2)c1=O (configuration not stated)	80.6% (active)
COc1ccc(NS(=O)(=O)c2cc(NC(=O)CC(=O)c3ccc([N+](=O)[O-])cc3)ccc2C)cc1	66.5% (active)
O=C(CCN1C(=O)/C(=C/c2cccs2)SC1=S)NNC(=O)c1cccc(O)c1	49% (active)
Cc1ccc2nnn(Cc3cccc(C(C)(C)C)c3O)c2c1	98.9% (active)
Cn1nc(C(F)(F)F)c(C(=O)Nc2cccc(C(F)(F)F)c2)c1SCc1ccc(Cl)cc1	63.4% (active)
CCc1cc2c(N3CCN(c4nnc(CC)s4)CC3)ncnc2s1	41.8% (active)
S=C(Nc1cccc(Cl)c1)Nc1ccc2c(c1)OCCO2	100% (active)
COc1cc(NC(=O)c2cncc(-c3ccc(C#N)cc3)c2)cc(C(=O)Nc2cccc(C(F)(F)F)c2)c1	58.3% (active)
Cc1ccc(NC(=O)Nc2cc(-c3ccccc3)nn2C)cc1Cl	69.1% (active)
CC(C)c1ccccc1OCC(O)CN(CC(O)COc1cccc2ccccc12)C(C)C (configuration not stated)	4.85%
CN(C)Cc1ccc(F)cc1Sc1cc(Cl)ccc1Cl	-3.35%
Cc1ccc(S(=O)(=O)Nc2ccc3ncccc3c2)cc1	72.7% (active)
S=C(NCc1ccc(Cl)cc1)NC12CC3CC(CC(C3)C1)C2	83.4% (active)
Cc1cc(OCCCC(=O)NCCN2C(=O)S/C(=C\c3cccnc3)C2=O)ccc1Cl	68.6% (active)
Cc1ccc(-c2nc(-c3cccnc3)sc2CC(=O)Nc2ccc(C)c(Cl)c2)cc1	90.8% (active)
O=C(c1ccc(N2CCCC2=O)cc1)N1CCN(c2ccc(C(F)(F)F)cc2[N+](=O)[O-])CC1	76% (active)
Cc1nc2c(OCc3cccc(Cl)c3)cccn2c1N(C)CC1CC1	107% (active)

Structure (SMILES)	inhibition
O=C(NNc1ccccc1Cl)C(O)(c1cccc(C(F)(F)F)c1)c1cccc(C(F)(F)F)c1	83.9% (active)
Cc1ccc(CC(=O)Nc2ccc(OC(F)F)c(Cl)c2)cc1C	89.8% (active)
O=C(/C=C(O)/C=C/c1ccc(O)cc1)/C=C/c1ccc(O)cc1	70.7% (active)
O=C(COC(=O)c1ccccc1NC(=O)c1ccco1)Nc1ccc2c(c1)OC(F)(F)O2	16.6%
O=C(Nc1cccc(F)c1)c1coc(=O)c(Br)c1	77.9% (active)
CC1=C/C(=N\OS(=O)(=O)c2ccccc2)C=CC1=O	92.7% (active)
Fc1ccccc1CNC(=S)Nc1ccc(Cl)cc1	90.7% (active)
CS(=O)(=O)c1sc(C(=O)NC(=S)Nc2ccc(OC(F)(F)F)cc2)c2c1C=CCC2	71.2% (active)
CCCc1cc(=S)n2c([nH]c3ccccc32)c1C#N	80.9% (active)
CN(c1cccc(NC(=O)Nc2ccc(Cl)cc2)c1)S(C)(=O)=O	91.2% (active)
Fc1ccc2[nH]c3c(N4CCSCC4)ncnc3c2c1	94% (active)
CN(C(=O)Nc1ccc(Cl)cc1)n1cnc2ccccc2c1=O	89.2% (active)
COc1ccc(C(=O)NC2CCCc3c2cnn3-c2cccc(C)c2C)c(OC)n1 (configuration not stated)	84.1% (active)
Cc1nc2c(OCc3ccc(Cl)cc3Cl)cccn2c1N(C)CC1CC1	105% (active)
O=C(C/C(=N\NC(=O)c1ccccc1Br)C(F)(F)F)c1cccs1	82.3% (active)
S=C(NCC1COc2ccccc2O1)Nc1ccc(Br)cc1 (configuration not stated)	93.1% (active)
O=C(Nc1ccccc1)Nc1nc2ccccc2s1	80.6% (active)
Cc1c(C(=O)OC(C)C)sc(NC(=O)c2cccnc2)c1C#N	82.8% (active)
COc1ccc(Br)cc1C(=O)NC(=S)Nc1cc(-c2nc3ccccc3[nH]2)ccc1C	51% (active)
COc1cccc(CNc2nc(NCc3cccs3)nc3ccsc23)c1	102% (active)
O=C(Cc1ccsc1)N1CCN(S(=O)(=O)c2cc(C(F)(F)F)cc(C(F)(F)F)c2)CC1	86.7% (active)
CCNCCC(=O)N1c2ccccc2Sc2ccc(NC(=O)OCC)cc21	-7.23%
COc1cc(CC(=O)Nc2nc(-c3ccc(F)c(F)c3)cs2)cc(OC)c1OC	93.2% (active)

— PubChem BioAssay AID624504 (Sanford-Burnham Center for Chemical Genomics, 2012)
